Hits are enriched below; roughly 9.3% of the tested compounds scored in any of these assays.
FLuc modulator: qHTS profiling assay for firefly luciferase inhibitor/activator using purifed enzyme and Km concentrations of substrates (counterscreen for miR-21 project); purified FLuc, Km substrates, luminescence inhibition; Luciferin 4-monooxygenase (Photinus pyralis), P08659; 6.9% of 360,000 active; Potency, µM (highest dose often 57.5 µM), without a hit: top-dose activity change, negative = inhibition, most hits filed as inhibitors;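 note: plate controls were vehicle for no effect and reference inhibitor for full effect; nearly all actives have a fitted effect of over 55% in size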
Target sequence (P08659 whole entry, looked up): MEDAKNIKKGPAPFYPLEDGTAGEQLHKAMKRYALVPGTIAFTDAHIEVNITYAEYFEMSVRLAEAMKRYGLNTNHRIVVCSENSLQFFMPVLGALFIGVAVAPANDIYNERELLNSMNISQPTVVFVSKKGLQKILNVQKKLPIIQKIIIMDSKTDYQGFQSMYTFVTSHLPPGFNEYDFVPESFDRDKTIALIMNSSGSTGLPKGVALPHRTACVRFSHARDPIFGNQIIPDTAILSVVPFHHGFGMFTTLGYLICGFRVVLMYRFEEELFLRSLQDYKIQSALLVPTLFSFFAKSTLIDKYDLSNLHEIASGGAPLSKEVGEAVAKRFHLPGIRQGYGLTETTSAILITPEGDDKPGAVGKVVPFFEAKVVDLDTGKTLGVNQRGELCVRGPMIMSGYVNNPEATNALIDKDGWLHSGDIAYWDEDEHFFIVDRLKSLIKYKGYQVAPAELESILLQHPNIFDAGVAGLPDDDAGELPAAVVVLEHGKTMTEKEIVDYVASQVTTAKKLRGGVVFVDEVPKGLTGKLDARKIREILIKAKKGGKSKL
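Purified P. pyralis luciferase, 10 nM final, with Km-level 10 uM D-luciferin and 10 uM ATP in 50 mM Tris acetate pH 7.5, 10 mM Mg acetate, 0.01% Tween-20, 0.05% BSA; 6-point qHTS titration about 60 µM downward; luminescence read.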
ELG1 genotoxic: qHTS screen for small molecules that induce genotoxicity in human embryonic kidney (HEK293T) cells expressing luciferase-tagged ELG1; 1.3% of 330,000 active; HEK293T ELG1-luciferase reporter, luminescence, 16 h; Potency, µM (series often up to 46 µM), inactives show at the top dose activity change, positive = activation, usual class: activators; AID 504466, 2011; note: % of control where 0% means no effect; nearly all actives have a fitted effect of over 60% in size
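DMSO vehicle served as control against compound-treated ELG1-luciferase HEK293T cells; exposure lasted 16 hr at 37 °C and 5% CO2, followed by ONE-Glo luminescence detection after 30 min.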
NPC1 prom act: qHTS Assay for NPC1 Promoter Activators; Huh7 NPC1 promoter luciferase reporter, 24 h; Potency, µM (series often up to 9.22 µM), inactives show top-dose activation, hits mostly activators; 2.4% of 320,000 active; AID 485313, 2010; note: % of control where 0% means no effect; nearly all actives have a fitted effect of over 60% in size
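Huh7 reporter cells (NPC1 promoter driving luciferase) are dosed with compound for 24 h at 37 °C, 5% CO2; luciferase detection reagent is then added and luminescence measured after 10 min at ambient temperature.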
Rab9 promoter act: qHTS Assay for Rab9 Promoter Activators; Huh7 Rab9 promoter-luciferase reporter, luminescence, 24 h; Potency, µM (series often up to 9.22 µM), inactives show at the top dose activation, negative = inhibition, hits mostly activators; 2.8% of 320,000 active; AID 485297, 2010; note: % of control where 0% means no effect; nearly all actives have a fitted effect of over 60% in size
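Stable Rab9-luc Huh7, 1500 cells/well, 2 h settle; cmpd in DMSO, 24 h, 37 °C/5% CO2; luciferase reagent 10 min RT; luminescence.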
ELG1 repair inh: qHTS screen for small molecules that inhibit ELG1-dependent DNA repair in human embryonic kidney (HEK293T) cells expressing luciferase-tagged ELG1. 2.3% of 330,000 active. AID 504467, 2011. Potency, µM (series often up to 46.1 µM), for inactives: at the top dose activity change, negative = inhibition, hits mostly inhibitors. HEK293T ELG1-luciferase reporter, luminescence, 16 h; DNA damage induced by 5-fluorouridine; note: % is set by controls: 0 for no effect and ±100 for the full control effect; nearly all actives have a fitted effect of over 55% in size
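Overnight (16 hr) co-exposure of 2,000 cells/well to 5-fluorouridine and compound at 37 °C preceded detection. Luciferase was quantified via ONE-Glo luminescence; loss of signal denotes inhibition.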
SMN2 splice up: qHTS Assay for Enhancers of SMN2 Splice Variant Expression; 2.8% of 210,000 active; HEK293 SMN2-luciferase splicing reporter, luminescence, 30-36 h; AID 1458, 2008; Potency, µM (titrated, usually from 46.1 µM), without a hit: top-dose activity change, positive = activation, most hits filed as activators; note: % of control where 0% means no effect; nearly all actives have a fitted effect of over 55% in size
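qHTS luciferase splicing reporter: luminescence rises when SMN2 exon 7 is included in transfected HEK293 cells. Compound exposure lasted 30-36 h at 37C, with 4.5 mM final sodium butyrate as control, followed by a ONE-Glo read.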
Numbers without * were called inactive; u = inconclusive; x = no result shown. Calls come from the whole dose curve; as a rule, active = well fitted curve in the direction sought with a large enough effect; inconclusive = small, poorly fitted or top-dose-only effect, or another doubt; inactive = no such curve, though single readings can be large; an effect the other way counts as inactive or inconclusive. Potency is the fitted concentration of half-maximal effect.

SMILES	FLuc modulator	ELG1 genotoxic	NPC1 prom act	Rab9 promoter act	ELG1 repair inh	SMN2 splice up
CCNc1nc(NC(C)C)nc(OCCNS(=O)(=O)c2cc(C)ccc2C)n1	5%	-3%	0%	6%	21µM*	-5%
O=C(Oc1ccc2c3c(c(=O)oc2c1)CCCC3)c1ccco1	17µM*	1%	-5%	-1%	-1%	6%
CC1CN(C(=S)SCC(=O)c2ccc([N+](=O)[O-])cc2)CC(C)O1 (stereo not given)	0%	-8%	1%	4%	0%	x
COC(=O)[C@]1(C)N[C@H](c2ccc(SC3CCCCC3)cc2)[C@@H]2C(=O)N(C)C(=O)[C@@H]21	-15%	-5%	2%	-1%	-4%	x
O=C1c2ccccc2S(=O)(=O)N1CC1CC(c2ccc(Cl)cc2)=NO1 (stereo not given)	2.4µM*	16µM*	3.5µM*	2.2µM*	u	16µM*
COc1cccc(C(=O)c2cn(CC(=O)NCc3ccco3)c3nc(C)ccc3c2=O)c1	-1%	-3%	2%	1%	4%	x
Clc1ccc(OCCSc2ncccn2)c(Br)c1	2.1µM*	2.1µM*	1.4µM*	0.71µM*	u	13µM*
O=C(NCCCN1CCOCC1)c1cc(-c2ccccc2)nc2ccccc12	-3%	8%	-2%	-1%	4%	x
Cc1cc(C)n(-c2ccc(C(=O)Nc3sccc3C(N)=O)cc2)n1	6.7µM*	u	u	u	u	13µM*
COc1ccccc1NC(=O)Nc1ccc(C(N)=O)cc1	u	14%	18%	u	u	u
COc1cc(CC(=O)O)c(C(C)=O)cc1OC	0%	1%	-2%	0%	28%	-1%
COc1ccccc1/C=C/C(=O)NC(=S)N(C)C1CCCCC1	-28%	0%	0%	-8%	0%	-4%
Cc1cc(NC(=O)c2c(F)cccc2Cl)n(-c2nc3ccccc3[nH]2)n1	-4%	-19%	-5%	1%	21µM*	-20%
Cc1ccc(C(C(=O)NC2CCCCC2)N(Cc2cccnc2)C(=O)C2COc3ccccc3O2)o1 (stereo not given)	9%	-6%	u	1.3µM*	u	17%
Cc1ccn2cc(-c3cccc(NC(=O)c4ccccc4)c3)nc2c1	4.3µM*	1%	3%	22%	u	u
Cc1sc2ncnc(N3CCC(C(=O)Nc4cc(S(C)(=O)=O)ccc4Cl)CC3)c2c1C	1%	-14%	-9%	-4%	u	x
CCC(C)NC(=O)c1cnn(-c2cccc(F)c2)c1-n1cccc1 (stereo not given)	-13%	x	x	x	x	x
Cc1c(C(=O)O)oc2ccc(S(=O)(=O)NC3CCCCCCC3)cc12	-1%	3%	-2%	0%	9%	-3%
CCOC(=O)C1CCC(CN(Cc2ccccc2)S(=O)(=O)c2ccc(Br)cc2)CC1 (stereo not given)	-7%	x	x	x	x	x
COc1ccc(NC(=O)C(=O)NCC(c2cccnc2)N2CCc3ccccc3C2)cc1 (stereo not given)	0.38µM*	x	x	x	x	x
O=C(NNC(=O)c1ccc(NC(=O)C2CC2)cc1)c1ccc(F)cc1	2%	11%	1%	-1%	14%	x
CS(=O)(=O)OCCCCOS(C)(=O)=O	x	x	x	x	x	-7%
COc1ccc(-c2noc(-c3ccc(NCc4ccco4)c([N+](=O)[O-])c3)n2)cc1	-19%	x	x	x	x	x
Cc1ccc(-c2nc(CSCC(=O)NCC3CCCO3)c(C)o2)cc1 (stereo not given)	u	0%	7%	3%	9%	x
CCn1c(CCNC(=O)c2cccs2)nnc1SCC(=O)NC1CCCCC1	-15%	1%	-1%	-7%	15%	-13%
SMILES	FLuc modulator	ELG1 genotoxic	NPC1 prom act	Rab9 promoter act	ELG1 repair inh	SMN2 splice up
Cc1ccnc(NC(=O)C2CCN(S(=O)(=O)c3ccc4c(c3)CC(C)N4C(=O)C3CCC3)CC2)c1 (stereo not given)	1%	-18%	-3%	0%	9.2µM*	x
Nc1nnc(SCC(=O)Nc2ccc3c(c2)OCCO3)s1	19µM*	u	19%	3%	u	-52%
COC(=O)c1ccc(NC(=O)c2ccc(CN3CCOCC3)cc2)cc1	u	0%	-5%	-25%	8.2µM*	-85%
O=C(CCCCl)NC(=S)Nc1ccc(N2CCOCC2)cc1	-13%	u	2.8µM*	1.4µM*	u	x
CN(Cc1ccccc1)C(=O)C1CCC(CNS(=O)(=O)c2ccc3c(c2)CCCC(=O)N3)CC1 (stereo not given)	-3%	x	x	x	x	x
CC(C)(C)OC(=O)N1CCC(CNC(=O)c2ccc(F)cc2F)CC1	-2%	-4%	1%	-3%	-3%	x
CCOC(=O)c1ccc(NC(=O)CN2C(=O)CSC2=O)cc1	21µM*	2%	-13%	1%	17%	-9%
CC1Cc2nc(SCC(=O)Nc3ccc4c(c3)OCO4)n(CCc3ccccc3)c(=O)c2S1 (stereo not given)	-3%	-4%	3%	-1%	13µM*	7%
Cc1cnc(C(=O)Nc2ccc(C(C)C)cc2)cn1	8.5µM*	u	3.5µM*	1.3µM*	u	10µM*
CCc1ccccc1Nc1nc(N)nc(CSc2nnnn2C)n1	1%	10%	-1%	21%	16%	21%
COc1ccc(C2=NN(S(C)(=O)=O)C(c3cccs3)C2)cc1OC (stereo not given)	17µM*	16%	u	u	u	x
C/C(=N\NC(=O)c1cc2ccccc2cc1O)c1ccccn1	4.8µM*	u	2µM*	-24%	u	x
O=C(NCc1ccccc1Cl)c1ccccc1NC(=O)c1nsc2ccccc12	17µM*	x	x	x	x	x
COC(=O)CC(NC(=O)c1ccc(C)cc1)c1ccccc1 (stereo not given)	3.8µM*	8%	2%	5%	19%	-4%
CCN1CCN(C(=O)c2cc3c(OC)c(OC)c(OC)cc3[nH]2)CC1	-7%	4%	0%	2%	u	x
O=C(N/N=C/c1cc(Br)cs1)c1c[nH]c2ccccc12	17µM*	8%	u	24%	-6%	x
c1coc(CNc2nc(-c3cccs3)cs2)c1	24µM*	6%	u	u	-12%	u
COc1cc(C#Cc2c(-c3cncn3C)n(C)c3ccc(-c4ccc5cc[nH]c5c4)cc23)cc(OC)c1	x	1%	x	x	u	x
COc1ccc(Cn2c(SCc3ccc(C(=O)NCc4ccc(C)cc4)cc3)nc3cccnc32)cc1	u	x	x	x	x	-17%
Nc1ccc(Oc2ccc3nc(-c4ccccc4)c(-c4ccccc4)nc3c2)cc1	-15%	-1%	16%	13%	3%	-12%
COc1ccc(C)cc1NC(=O)c1ccc2c(=O)n3c(nc2c1)CCCCC3	-20%	-10%	21%	0%	u	10%

Bioassay records as filed in PubChem BioAssay.
